Active and inactive are the calls of the source. How the source made its calls: active means hit-call score of the fitted dose curve at least 0.9, where 1 is the maximum; inactive means score below 0.9.

The nature of assay [1]: ATG_CRE_CIS: Attagene CIS-FACTORIAL HepG2 Assay for human cAMP Responsive Element (CRE) binding protein 3 (AID 2282926). The settings on record: HepG2 CRE cis-reporter, Attagene multiplexed mRNA; actives raise or lower the signal. A digest of the protocol: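 We dosed HepG2 cells bearing multiple cis-promoter reporter units for 24 h and measured reporter mRNA by RT-PCR with capillary electrophoresis detection. Bidirectional concentration-response fitting used DMSO as negative control.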

Assay [2] addresses CCAAT/enhancer-binding protein beta (Homo sapiens) (UniProt P17676). The assay is described as follows: ATG_C_EBP_CIS: Attagene CIS-FACTORIAL HepG2 Assay for human CCAAT/Enhancer Binding Protein (C/EBP) beta (AID 2282927). The settings on record: HepG2 Attagene cis-factorial transcription factor reporter; actives raise or lower the signal. A digest of the protocol: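 Transiently transfected HepG2 (MRTU library, endogenous TF-driven promoters); 24 h dosing; total RNA → oligo(dT) RT → PCR → 6-FAM primer extension → HpaI digest → CE; fit bidirectionally vs DMSO.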

Assay [3] in a line: ATG_CMV_CIS: Attagene CIS-FACTORIAL HepG2 Assay for human CMV (Internal Marker) (AID 2282928).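 Further: endpoint acts as a background internal control marker rather than a target.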 The settings on record: HepG2 CMV promoter reporter, transcription factor profiling; actives raise or lower the signal. A digest of the protocol: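 After transient transfection of HepG2 with reporter transcription units driven by cis-regulatory promoters, cells receive test chemical for 24 h. Labeled reporter amplicons, digested with HpaI, are sized and quantified by capillary electrophoresis against DMSO.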

The nature of assay [4]: ATG_DR4_LXR_CIS: Attagene CIS-FACTORIAL HepG2 Assay for human Liver X Receptor (LXR), DR4 submotif (AID 2282929). As to conditions: HepG2 Attagene DR4 cis-reporter, mRNA transcription; actives raise or lower the signal. In a few lines:
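DR4 cis-reporter in HepG2, 24 h exposure. Detection: RT-PCR, 6-FAM labelling, CE fragment analysis. Endpoint fitted bidirectionally, DMSO = baseline.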

The target of assay [5] is Aryl hydrocarbon receptor (Homo sapiens) (UniProt P35869). The assay is described as follows: ATG_Ahr_CIS: Attagene CIS-FACTORIAL HepG2 Assay for human Aryl Hydrocarbon Receptor (Ahr) (AID 2282930). As to conditions: HepG2 AhR cis-factorial reporter transcription; actives raise or lower the signal. In a few lines: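 Read-out: reporter mRNA quantified by RT-PCR with fluorescent primer extension and capillary electrophoresis. Human HepG2 liver cells carried transfected cis-promoter reporter units and were exposed to chemical for 24 h; gain or loss fitted relative to DMSO.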

Assay [6] is described as follows: ATG_AP_1_CIS: Attagene CIS-FACTORIAL HepG2 Assay for human Activator Protein 1 (AP-1) (AID 2282931). The settings on record: HepG2 Attagene cis-factorial AP-1 reporter mRNA; actives raise or lower the signal. A digest of the protocol: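 Cis-regulated reporter units transiently expressed in HepG2 report endogenous transcription-factor activity. Signal: reporter mRNA at 24 h, via RT-PCR and fluorescent capillary electrophoresis. Endpoint derived by bidirectional fitting, DMSO as negative control.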

Assay [7] can be described thus: ATG_AP_2_CIS: Attagene CIS-FACTORIAL HepG2 Assay for human Activator Protein 2 (AP-2) (AID 2282932). The settings on record: HepG2 AP-2 cis-reporter, Attagene transcription factor profiling; actives raise or lower the signal. In a few lines:
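Multiplexed mRNA reporter assay in HepG2: cis-regulated units report endogenous factor activity after 24 h treatment. Fluorescence from capillary electrophoresis of RT-PCR products gives the signal, with DMSO as baseline.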

A short description of assay [8]: ATG_BRE_CIS: Attagene CIS-FACTORIAL HepG2 Assay for human Bone Morphogenetic Protein (BMP) Response Element (BRE) (AID 2282933). As to conditions: HepG2 BMP response element reporter, Attagene transcription factor profiling; actives raise or lower the signal. A digest of the protocol: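 Transient MRTU transfection of human HepG2 liver cells; 24 h compound treatment; total RNA isolated, reverse-transcribed, PCR-amplified, 6-FAM labelled, HpaI-cut, capillary electrophoresis. DMSO = negative control/baseline, bidirectional fit.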

Assay [9] concerns the target Retinoic acid receptor alpha (Homo sapiens) (UniProt P10276). In words: ATG_DR5_RAR_CIS: Attagene CIS-FACTORIAL HepG2 Assay for human Retinoic Acid Receptor Alpha (RARE), DR5 submotif (AID 2282934).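 On AC50: reporter responds to endogenous RAR alpha beta and gamma in HepG2 not RARA alone.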 As to conditions: HepG2 Attagene cis-factorial RARE DR5 reporter, mRNA; actives raise or lower the signal. A digest of the protocol: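 Read-out: DR5-driven reporter transcript measured by RT-PCR, 6-FAM primer extension, HpaI digest and capillary electrophoresis. Human HepG2 liver cells carry transiently transfected cis-element reporter constructs; dosing lasts 24 h. Gain or loss of signal fitted against DMSO baseline.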

Sequence of CCAAT/enhancer-binding protein beta (Homo sapiens) (P17676 whole entry, looked up): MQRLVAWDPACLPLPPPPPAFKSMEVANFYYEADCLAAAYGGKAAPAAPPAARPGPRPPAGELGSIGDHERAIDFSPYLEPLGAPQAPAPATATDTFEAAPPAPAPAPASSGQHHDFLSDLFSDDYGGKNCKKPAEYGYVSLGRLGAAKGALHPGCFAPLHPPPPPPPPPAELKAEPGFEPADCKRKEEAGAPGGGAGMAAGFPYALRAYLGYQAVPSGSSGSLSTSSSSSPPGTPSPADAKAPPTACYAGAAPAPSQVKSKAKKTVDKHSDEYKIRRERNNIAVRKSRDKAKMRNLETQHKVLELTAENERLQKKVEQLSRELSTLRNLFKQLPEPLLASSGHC
Sequence of Aryl hydrocarbon receptor (Homo sapiens) (P35869 whole entry, looked up): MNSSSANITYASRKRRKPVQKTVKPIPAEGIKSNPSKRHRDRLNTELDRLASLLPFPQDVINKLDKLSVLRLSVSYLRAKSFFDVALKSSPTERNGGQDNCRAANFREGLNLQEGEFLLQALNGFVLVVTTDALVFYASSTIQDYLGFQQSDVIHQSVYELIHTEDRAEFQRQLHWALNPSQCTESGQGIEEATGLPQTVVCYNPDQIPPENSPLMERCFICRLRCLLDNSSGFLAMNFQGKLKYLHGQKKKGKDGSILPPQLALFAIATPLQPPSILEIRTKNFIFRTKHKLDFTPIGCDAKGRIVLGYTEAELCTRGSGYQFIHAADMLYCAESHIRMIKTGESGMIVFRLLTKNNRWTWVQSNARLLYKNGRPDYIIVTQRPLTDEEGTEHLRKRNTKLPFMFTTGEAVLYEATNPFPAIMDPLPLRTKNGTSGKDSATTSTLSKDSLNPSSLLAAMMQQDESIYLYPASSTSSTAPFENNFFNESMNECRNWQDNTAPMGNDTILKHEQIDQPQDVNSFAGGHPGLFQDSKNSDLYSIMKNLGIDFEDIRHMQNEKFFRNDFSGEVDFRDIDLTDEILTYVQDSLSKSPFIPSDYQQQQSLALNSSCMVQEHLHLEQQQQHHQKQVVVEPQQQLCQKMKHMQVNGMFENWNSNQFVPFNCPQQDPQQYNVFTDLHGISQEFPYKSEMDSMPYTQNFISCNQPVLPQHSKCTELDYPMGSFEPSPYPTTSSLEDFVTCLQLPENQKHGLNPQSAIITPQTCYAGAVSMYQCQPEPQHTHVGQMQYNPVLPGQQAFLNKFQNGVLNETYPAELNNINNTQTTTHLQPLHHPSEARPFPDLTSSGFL
Sequence of Retinoic acid receptor alpha (Homo sapiens) (P10276 whole entry, looked up): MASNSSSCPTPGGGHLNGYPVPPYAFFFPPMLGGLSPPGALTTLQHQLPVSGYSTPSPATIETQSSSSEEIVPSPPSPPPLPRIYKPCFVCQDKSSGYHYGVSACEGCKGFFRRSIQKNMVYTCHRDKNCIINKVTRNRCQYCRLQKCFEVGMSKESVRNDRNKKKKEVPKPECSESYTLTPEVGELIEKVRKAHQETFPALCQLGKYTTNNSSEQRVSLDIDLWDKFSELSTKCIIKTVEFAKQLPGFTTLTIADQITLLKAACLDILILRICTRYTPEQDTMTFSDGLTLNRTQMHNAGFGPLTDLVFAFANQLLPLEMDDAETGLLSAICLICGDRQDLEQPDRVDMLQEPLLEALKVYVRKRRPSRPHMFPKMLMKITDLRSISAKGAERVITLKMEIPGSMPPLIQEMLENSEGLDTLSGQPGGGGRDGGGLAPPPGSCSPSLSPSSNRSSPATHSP

As for `CCc1cccc(O)c1`, the result in assay [1], in assay [2], in [3], in assay [4], in assay [5] and in [6] was inactive. Also, the outcome in assay [7] and in assay [8] was inactive.

In the case of `CC(O)COCC(C)O` (stereo unspecified), the result in assay [1], in [2], in assay [3], in assay [4], in assay [5] and in assay [6] was inactive. Also, the call in assay [7] and in assay [8] was inactive.

As to `O=C(O)c1ccco1`, the call in [1], in assay [2], in [3], in assay [4], in assay [5] and in [6] was inactive. The compound was called inactive in assay [7] and in assay [8].

In the case of `CC(=O)CC(C)(C)C1CCCCC1`, the result in assay [1], in assay [2], in assay [3], in assay [4], in assay [5] and in assay [6] was inactive. The call in assay [7], in assay [8] and in assay [9] was inactive.

Consider `CC(C)(CO)CO`, for which the result in assay [1], in [2], in assay [3], in [4], in [5] and in assay [6] was inactive. The outcome in [7] and in assay [8] was inactive.

As to `O=S(=O)(O)c1cc(S(=O)(=O)O)c2c(N=Nc3ccccc3)c(O)ccc2c1`, the outcome in assay [1], in [2], in assay [3], in assay [4], in [5] and in assay [6] was inactive. Besides, the compound was called inactive in assay [7] and in assay [8].

With `O=C(O)c1ccc(C(=O)O)c(C(=O)O)c1`, the compound was classed as inactive in assay [1], in assay [2], in assay [3], in [4], in [5] and in assay [6]. Moreover, the result in [7], in [8] and in [9] was inactive.

For `[O-]/[N+](=N\O)c1ccccc1`, the compound was called inactive in assay [1], in assay [2], in assay [3], in assay [4], in [6] and in [7]. For the same compound, the outcome in assay [8] and in assay [9] was inactive. Moreover, the AC50 (usually the concentration giving half of the maximal activity seen) in assay [5] was 4.26 µM (active).

As for `c1ccc(OCCOc2ccccc2)cc1`, the compound was classed as inactive in assay [1], in assay [2], in assay [3], in assay [4], in [6] and in [7]. In assay [8], the outcome was inactive. Moreover, the half-maximal activity concentration (AC50) in assay [5] was 0.142 µM (active).

On to `c1ccc(Cc2ccccc2)cc1`, for which the result in [1], in [2], in assay [3], in assay [4], in assay [5] and in assay [6] was inactive. Besides, the outcome in [7] and in [8] was inactive.

On to `CC(C)Cc1ccc(C(C)C(=O)O)cc1` (stereo unspecified), for which the result in [1], in assay [2], in assay [3], in assay [4], in [5] and in assay [6] was inactive. The compound was called inactive in assay [7], in [8] and in assay [9].

In the case of `CC(=O)CCC(=O)O`, the compound was classed as inactive in assay [1], in assay [2], in assay [3], in assay [4], in assay [5] and in assay [6]. Moreover, the compound was classed as inactive in [7] and in assay [8].

As for `CN(C)C(=O)Nc1ccccc1`, the compound was classed as inactive in assay [1], in assay [2], in assay [3], in [4], in [5] and in [6]. For the same compound, the outcome in assay [7], in [8] and in [9] was inactive.

As for `O=S1(=O)CC=CC1`, the outcome in assay [1], in [2], in assay [3], in assay [4], in assay [5] and in assay [6] was inactive. Also, the compound was called inactive in [7], in assay [8] and in assay [9].

Consider `NC(=O)c1cccnc1`, for which the result in assay [1], in assay [2], in assay [3], in [4], in assay [6] and in assay [7] was inactive. Besides, in [8], the compound was classed as inactive. Also, the AC50 in assay [5] was 29 µM (active).

For the compound `O=C1OC2(c3ccc(O)cc3Oc3cc(O)ccc32)c2ccccc21`, the call in [1], in assay [2], in assay [3], in assay [4], in assay [6] and in assay [7] was inactive. Besides, the outcome in assay [8] was inactive. The AC50 in assay [5] was 25.9 µM (active).

For the compound `CC(C)=CCCC(C)=CC(=O)O`, the compound was classed as inactive in assay [1], in [2], in assay [3], in [4], in assay [5] and in assay [6]. For the same compound, the result in [7] and in assay [8] was inactive.

For the compound `CCC(C)(CCCC(C)C)OC(C)=O` (stereo unspecified), the compound was called inactive in [1], in [2], in [3], in assay [4], in [6] and in assay [7]. In addition, the compound was called inactive in [8]. The AC50 in [5] is 71.4 µM (active).

As for `CCCCCCCCCCCCOC(C)=O`, the compound was classed as inactive in assay [1], in assay [2], in assay [3], in assay [4], in [5] and in [6]. Further, the result in assay [7], in [8] and in assay [9] was inactive.

With `[Cu+]`, the compound was classed as inactive in assay [1], in [2], in assay [3], in assay [4], in [6] and in assay [7]. The result in assay [8] and in assay [9] was inactive. In assay [5], the AC50 was 15 µM (active).

As to `COC(=O)c1cccc(C(=O)OC)c1`, the outcome in assay [1], in assay [2], in assay [3], in assay [4], in assay [6] and in assay [7] was inactive. The compound was called inactive in [8] and in [9]. Moreover, in assay [5], the concentration at half-maximal activity (AC50) is 71.4 µM (active).

Take `CCC(C)COC(=O)CC(C)C` (stereo unspecified): the call in assay [1], in assay [2], in assay [3], in assay [4], in [5] and in assay [6] was inactive. For the same compound, the call in assay [7], in assay [8] and in assay [9] was inactive.

Take `O=S(=O)(O)CCCN1CCOCC1`: the compound was called inactive in [1], in assay [2], in assay [3], in assay [4], in [5] and in assay [6]. For the same compound, the outcome in [7], in assay [8] and in assay [9] was inactive.

As to `O=Cc1ccccc1O`, the outcome in [1], in [2], in [3], in [4], in [6] and in [7] was inactive. Also, the call in [8] and in assay [9] was inactive. For the same compound, the AC50 in assay [5] is 48.5 µM (active).

With `CCCCCCCCCC(=O)OCC`, the AC50 was 92.2 µM (active) in assay [1], 58.8 µM (active) in [5] and 63.2 µM (active) in assay [9]. In addition, the result in assay [2], in assay [3], in [4], in assay [6], in assay [7] and in assay [8] was inactive.

`O=c1cc(-c2ccc(O)cc2)oc2cc(O)cc(O)c12`: the AC50 in [1] is 26 µM (active); in assay [2], 16.8 µM (active); in assay [3], 6.31 µM (active); in [4], 7.83 µM (active); in assay [6] it was 64.3 µM (active). The call in assay [5], in [7], in assay [8] and in [9] was inactive.

As to `CCCCOCCOCCOCCO`, the call in [1], in [2], in assay [3], in assay [4], in [5] and in assay [6] was inactive. In addition, the outcome in assay [7], in assay [8] and in assay [9] was inactive.

The record behind these values is PubChem BioAssay (EPA / NIEHS).
